Data taken from the supplement of paper PMC10849652.
The full data set covers some 8,800 targets. This sample favours those with a hit. About 0.5% of all pairs of compound and target were hits. Unmarked numbers belong to inactive results.

Columns and labels:
Experiment in all cases: log2 fold change, soluble protein after heating vs DMSO (PISA); higher = thermal stabilisation; K562 lysate, 10 uM; active = over 0.2 and 3.5 SD of the protein, either way, in both replicates (recomputed)
lapatinib = compound: CS(=O)(=O)CCNCc1ccc(-c2ccc3ncnc(Nc4ccc(OCc5cccc(F)c5)c(Cl)c4)c3c2)o1 [lapatinib]
Procedure, shortened: (§1)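 Thermal stability, expressed as log-two fold change relative to solvent controls, is given from duplicates. Crude K562 extract in PBS pH 7.4 with 1 mM MgCl2, at 1 mg/mL protein, was treated with 10 μM compound for 30 min and heated in aliquots for 3 min across 48°C-58°C. After pooling, adjustment to 0.5% NP-40 at 4°C and centrifugation at 21,000xg for 90 min, supernatant protein was measured by TMTpro 16plex LC-MS/MS with channel sums equalised.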

pictilisib = compound: CS(=O)(=O)N1CCN(Cc2cc3nc(-c4cccc5[nH]ncc45)nc(N4CCOCC4)c3s2)CC1 [pictilisib]
Procedure, shortened: as §1

crizotinib = compound: C[C@@H](Oc1cc(-c2cnn(C3CCNCC3)c2)cnc1N)c1c(Cl)ccc(F)c1Cl [crizotinib]
Procedure, shortened: as §1

[1] = compound: C[C@H](C1=CC=C(C=C1)C(=O)NC2=C3C=CNC3=NC=C2)N
Procedure, shortened: as §1

duvelisib = compound: C[C@H](Nc1ncnc2nc[nH]c12)c1cc2cccc(Cl)c2c(=O)n1-c1ccccc1 [duvelisib]
Procedure, shortened: as §1

gandotinib = compound: Cc1cc(Nc2cc(CN3CCOCC3)c3nc(C)c(Cc4ccc(Cl)cc4F)n3n2)n[nH]1 [gandotinib]
Procedure, shortened: as §1

tozasertib = compound: Cc1cc(Nc2cc(N3CCN(C)CC3)nc(Sc3ccc(NC(=O)C4CC4)cc3)n2)n[nH]1 [tozasertib]
Procedure, shortened: as §1

doramapimod = compound: Cc1ccc(-n2nc(C(C)(C)C)cc2NC(=O)Nc2ccc(OCCN3CCOCC3)c3ccccc23)cc1 [doramapimod]
Procedure, shortened: as §1

bafetinib = compound: Cc1ccc(NC(=O)c2ccc(CN3CC[C@H](N(C)C)C3)c(C(F)(F)F)c2)cc1Nc1nccc(-c2cncnc2)n1 [bafetinib]
Procedure, shortened: as §1

[2] = compound: Cc1cccc(CC(=O)N2CCc3c2ccc(-c2cn(C)c4ncnc(N)c24)c3F)n1
Procedure, shortened: as §1

UniProt Q9NVM4, sequence (Q9NVM4 whole entry, looked up): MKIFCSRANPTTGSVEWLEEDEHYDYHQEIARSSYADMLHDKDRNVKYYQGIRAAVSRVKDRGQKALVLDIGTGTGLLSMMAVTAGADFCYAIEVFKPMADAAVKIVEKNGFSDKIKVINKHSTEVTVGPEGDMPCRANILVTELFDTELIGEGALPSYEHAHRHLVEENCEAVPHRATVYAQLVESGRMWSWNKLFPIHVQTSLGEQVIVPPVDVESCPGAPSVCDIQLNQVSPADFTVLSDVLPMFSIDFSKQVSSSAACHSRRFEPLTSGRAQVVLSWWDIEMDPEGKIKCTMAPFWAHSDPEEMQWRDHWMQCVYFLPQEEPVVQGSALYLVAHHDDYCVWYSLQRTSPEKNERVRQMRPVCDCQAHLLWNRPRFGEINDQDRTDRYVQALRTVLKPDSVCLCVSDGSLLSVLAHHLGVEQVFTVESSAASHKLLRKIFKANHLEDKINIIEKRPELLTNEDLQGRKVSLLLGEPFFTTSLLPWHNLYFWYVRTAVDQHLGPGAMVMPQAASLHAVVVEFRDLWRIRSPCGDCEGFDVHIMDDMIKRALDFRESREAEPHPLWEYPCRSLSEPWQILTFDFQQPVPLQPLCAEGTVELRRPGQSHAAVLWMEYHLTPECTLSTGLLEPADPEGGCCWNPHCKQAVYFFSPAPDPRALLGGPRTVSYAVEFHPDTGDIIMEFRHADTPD
UniProt Q8TCD6, sequence (Q8TCD6 whole entry, looked up): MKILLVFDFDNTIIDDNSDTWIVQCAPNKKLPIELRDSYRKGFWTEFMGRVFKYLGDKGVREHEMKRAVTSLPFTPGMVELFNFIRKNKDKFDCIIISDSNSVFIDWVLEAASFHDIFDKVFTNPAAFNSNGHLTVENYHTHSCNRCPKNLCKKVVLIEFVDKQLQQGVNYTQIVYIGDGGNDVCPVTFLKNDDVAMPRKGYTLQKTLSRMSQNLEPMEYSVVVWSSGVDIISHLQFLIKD
UniProt Q9Y244, sequence (Q9Y244 whole entry, looked up): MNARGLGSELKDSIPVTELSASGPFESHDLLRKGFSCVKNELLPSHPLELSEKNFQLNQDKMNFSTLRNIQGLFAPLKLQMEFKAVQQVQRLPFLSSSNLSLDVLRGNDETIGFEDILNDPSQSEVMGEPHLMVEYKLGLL
UniProt Q9Y570, sequence (Q9Y570 whole entry, looked up): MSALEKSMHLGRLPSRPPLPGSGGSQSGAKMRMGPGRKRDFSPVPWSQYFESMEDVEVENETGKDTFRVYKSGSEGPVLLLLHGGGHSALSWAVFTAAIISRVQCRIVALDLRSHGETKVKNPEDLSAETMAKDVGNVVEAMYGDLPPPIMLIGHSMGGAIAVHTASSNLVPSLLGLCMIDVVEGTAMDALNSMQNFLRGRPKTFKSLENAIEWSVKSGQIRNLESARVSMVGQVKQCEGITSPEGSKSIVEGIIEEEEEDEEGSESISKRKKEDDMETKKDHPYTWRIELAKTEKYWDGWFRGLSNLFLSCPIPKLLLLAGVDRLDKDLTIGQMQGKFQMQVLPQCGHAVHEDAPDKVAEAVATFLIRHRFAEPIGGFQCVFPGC
UniProt P17706, sequence (P17706 whole entry, looked up): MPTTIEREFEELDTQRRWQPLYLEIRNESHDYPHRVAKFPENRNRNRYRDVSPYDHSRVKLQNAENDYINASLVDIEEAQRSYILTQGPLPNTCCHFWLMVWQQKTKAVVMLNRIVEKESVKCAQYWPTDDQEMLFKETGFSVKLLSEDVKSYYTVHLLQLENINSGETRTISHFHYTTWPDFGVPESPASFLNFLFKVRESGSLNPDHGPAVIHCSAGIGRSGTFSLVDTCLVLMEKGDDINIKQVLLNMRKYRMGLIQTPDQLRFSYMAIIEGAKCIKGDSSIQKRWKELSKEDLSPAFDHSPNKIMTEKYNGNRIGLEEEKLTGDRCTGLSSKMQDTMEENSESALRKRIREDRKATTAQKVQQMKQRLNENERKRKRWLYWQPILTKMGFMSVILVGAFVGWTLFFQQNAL
UniProt Q9UHX1, sequence (Q9UHX1 whole entry, looked up): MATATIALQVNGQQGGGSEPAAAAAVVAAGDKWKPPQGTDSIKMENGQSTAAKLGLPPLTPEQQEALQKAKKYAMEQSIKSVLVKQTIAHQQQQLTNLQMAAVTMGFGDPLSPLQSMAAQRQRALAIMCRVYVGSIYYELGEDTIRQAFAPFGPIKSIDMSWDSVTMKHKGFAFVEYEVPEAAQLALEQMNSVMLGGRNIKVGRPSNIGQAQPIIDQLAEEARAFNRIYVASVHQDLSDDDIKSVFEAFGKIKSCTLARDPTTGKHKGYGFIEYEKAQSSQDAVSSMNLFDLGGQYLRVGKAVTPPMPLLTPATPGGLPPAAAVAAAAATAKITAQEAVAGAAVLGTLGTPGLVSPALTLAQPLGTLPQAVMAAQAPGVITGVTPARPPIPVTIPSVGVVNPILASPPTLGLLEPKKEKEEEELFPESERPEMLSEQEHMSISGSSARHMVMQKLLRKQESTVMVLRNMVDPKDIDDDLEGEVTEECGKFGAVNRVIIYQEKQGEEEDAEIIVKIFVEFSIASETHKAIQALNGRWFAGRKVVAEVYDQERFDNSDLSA
UniProt Q9BTU6, sequence (Q9BTU6 whole entry, looked up): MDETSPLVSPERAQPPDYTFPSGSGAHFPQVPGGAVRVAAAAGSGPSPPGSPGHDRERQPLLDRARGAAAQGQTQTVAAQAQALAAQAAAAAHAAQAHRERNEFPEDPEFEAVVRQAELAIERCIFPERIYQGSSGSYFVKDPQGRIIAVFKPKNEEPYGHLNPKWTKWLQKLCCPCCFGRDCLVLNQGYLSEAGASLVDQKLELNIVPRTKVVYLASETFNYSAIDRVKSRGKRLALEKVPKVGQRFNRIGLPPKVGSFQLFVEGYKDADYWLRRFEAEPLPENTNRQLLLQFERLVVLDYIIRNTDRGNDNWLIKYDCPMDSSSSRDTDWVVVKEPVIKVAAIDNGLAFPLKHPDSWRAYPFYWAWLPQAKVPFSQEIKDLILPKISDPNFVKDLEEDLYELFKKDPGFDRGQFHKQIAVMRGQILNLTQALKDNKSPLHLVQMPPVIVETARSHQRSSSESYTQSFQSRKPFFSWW
UniProt P54278, sequence (P54278 whole entry, looked up): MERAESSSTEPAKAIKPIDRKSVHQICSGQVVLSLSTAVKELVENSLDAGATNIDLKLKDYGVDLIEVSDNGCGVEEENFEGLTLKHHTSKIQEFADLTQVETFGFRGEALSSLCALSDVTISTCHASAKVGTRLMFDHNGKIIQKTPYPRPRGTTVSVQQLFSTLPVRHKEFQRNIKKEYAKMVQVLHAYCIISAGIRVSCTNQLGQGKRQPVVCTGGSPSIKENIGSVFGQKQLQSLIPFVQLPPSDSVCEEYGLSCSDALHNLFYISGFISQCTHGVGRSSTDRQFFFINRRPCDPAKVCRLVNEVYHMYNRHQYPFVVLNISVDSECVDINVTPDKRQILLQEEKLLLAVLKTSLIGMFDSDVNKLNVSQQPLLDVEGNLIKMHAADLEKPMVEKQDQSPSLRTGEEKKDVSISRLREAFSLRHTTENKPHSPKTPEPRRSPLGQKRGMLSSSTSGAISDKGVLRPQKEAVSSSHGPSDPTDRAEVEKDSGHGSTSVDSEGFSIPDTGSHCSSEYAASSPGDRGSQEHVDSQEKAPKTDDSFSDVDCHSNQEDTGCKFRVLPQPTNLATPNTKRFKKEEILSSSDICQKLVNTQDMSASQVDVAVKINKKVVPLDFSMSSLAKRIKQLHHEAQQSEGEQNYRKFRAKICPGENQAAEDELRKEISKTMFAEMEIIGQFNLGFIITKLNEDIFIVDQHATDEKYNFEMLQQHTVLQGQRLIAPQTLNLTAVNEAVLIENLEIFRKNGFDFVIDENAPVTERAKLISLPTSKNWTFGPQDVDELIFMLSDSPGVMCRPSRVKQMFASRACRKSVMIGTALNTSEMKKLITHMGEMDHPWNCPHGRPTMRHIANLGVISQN
UniProt Q9P215, sequence (Q9P215 whole entry, looked up): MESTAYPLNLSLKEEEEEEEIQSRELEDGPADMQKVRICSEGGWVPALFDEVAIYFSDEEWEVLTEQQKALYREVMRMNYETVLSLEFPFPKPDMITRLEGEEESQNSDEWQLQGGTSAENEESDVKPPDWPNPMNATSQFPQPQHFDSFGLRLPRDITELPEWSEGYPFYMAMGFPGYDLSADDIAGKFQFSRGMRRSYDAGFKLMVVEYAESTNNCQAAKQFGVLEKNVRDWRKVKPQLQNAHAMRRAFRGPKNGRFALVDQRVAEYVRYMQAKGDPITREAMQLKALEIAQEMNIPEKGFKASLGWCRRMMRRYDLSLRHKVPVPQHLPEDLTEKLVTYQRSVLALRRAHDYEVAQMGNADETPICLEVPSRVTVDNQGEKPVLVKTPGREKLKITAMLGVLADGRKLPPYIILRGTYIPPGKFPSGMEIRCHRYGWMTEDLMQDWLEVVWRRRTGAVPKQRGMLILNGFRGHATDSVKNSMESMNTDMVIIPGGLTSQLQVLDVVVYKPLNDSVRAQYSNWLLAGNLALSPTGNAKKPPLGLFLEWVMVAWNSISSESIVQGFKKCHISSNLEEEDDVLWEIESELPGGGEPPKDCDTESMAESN
UniProt O00541, sequence (O00541 whole entry, looked up): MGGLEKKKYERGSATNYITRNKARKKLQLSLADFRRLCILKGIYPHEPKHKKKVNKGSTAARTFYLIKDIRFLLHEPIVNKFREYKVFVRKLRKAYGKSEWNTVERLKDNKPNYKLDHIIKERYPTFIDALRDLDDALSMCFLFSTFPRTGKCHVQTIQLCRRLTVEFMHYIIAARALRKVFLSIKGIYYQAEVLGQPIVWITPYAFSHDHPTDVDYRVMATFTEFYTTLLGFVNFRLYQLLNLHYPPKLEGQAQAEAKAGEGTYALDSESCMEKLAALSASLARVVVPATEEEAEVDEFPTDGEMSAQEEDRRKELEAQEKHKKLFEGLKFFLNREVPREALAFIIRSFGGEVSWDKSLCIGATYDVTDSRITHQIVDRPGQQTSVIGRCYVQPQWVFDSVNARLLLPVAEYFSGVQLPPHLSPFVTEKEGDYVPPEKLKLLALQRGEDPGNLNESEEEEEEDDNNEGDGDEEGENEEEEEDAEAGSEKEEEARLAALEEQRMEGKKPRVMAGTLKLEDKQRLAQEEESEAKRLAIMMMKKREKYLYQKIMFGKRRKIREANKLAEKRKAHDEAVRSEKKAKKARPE

| Target | log2 fold change (lapatinib) | log2 fold change (pictilisib) | log2 fold change (crizotinib) | log2 fold change [1] | log2 fold change (duvelisib) | log2 fold change (gandotinib) | log2 fold change (tozasertib) | log2 fold change (doramapimod) | log2 fold change (bafetinib) | log2 fold change [2] |
| --- | --- | --- | --- | --- | --- | --- | --- | --- | --- | --- |
| PHOSPHO2 (UniProt Q8TCD6) | -0.043 | 0.015 | -0.001 | -0.063 | -0.044 | -0.009 | -0.184 | -0.045 | -0.024 | -0.002 |
| PDCD10 (UniProt Q9BUL8) | -0.016 | -0.014 | -0.005 | -0.254 (active) | -0.007 | 0.112 | 0.023 | -0.013 | -0.033 | 0.031 |
| PIK3R1 (UniProt P27986) | 0.002 | 0.374 | -0.015 | 0.033 | 0.534 (active) | 0.171 | 0.039 | -0.02 | 0.007 | -0.011 |
| PRPH isoform 2 (UniProt P41219) | 0.082 | 0.131 | 0.05 | 0.03 | 0.051 | -0.08 | 0.096 | -0.015 | 0.025 | 0.001 |
| PI4K2A (UniProt Q9BTU6) | -0.02 | -0.036 | 0.003 | -0.006 | 0.054 | -0.03 | -0.025 | -0.008 | 0.008 | 0.014 |
| PFKP (UniProt Q01813) | -0.011 | -0.014 | 0.014 | 0.033 | -0.02 | -0.034 | -0.012 | -0.015 | 0.005 | -0.012 |
| POMP (UniProt Q9Y244) | 0.048 | 0.031 | -0.054 | 0.221 | 0.11 | -0.063 | 0.022 | 0.038 | 0.017 | -0.038 |
| PI4KB (UniProt Q9UBF8) | 0.02 | 0.031 | -0.011 | -0.01 | 0.005 | 0.011 | -0.02 | 0.055 | -0.073 | 0.014 |
| PTPN2 (UniProt P17706) | -0.016 | -0.01 | -0.074 | -0.084 | -0.042 | -0.013 | -0.037 | -0.012 | -0.077 | 0.071 |
| PI4KA (UniProt P42356) | -0.03 | 0.097 | -0.005 | -0.043 | 0.189 | -0.033 | 0.013 | -0.002 | -0.075 | 0.073 |
| POLB (UniProt P06746) | 0.017 | 0.075 | -0.003 | 0.011 | 0.018 | -0.041 | -0.015 | -0.003 | -0.024 | -0.009 |
| PTPN7 isoform 3 (UniProt P35236) | -0.025 | -0.04 | 0.043 | -0.028 | -0.006 | 0.056 | 0 | 0.007 | 0.036 | 0.115 |
| POGK (UniProt Q9P215) | -0.055 | -0.026 | 0.022 | -0.384 (active) | 0.01 | 0.095 | -0.101 | 0.111 | -0.109 | 0.142 |
| PDE2A (UniProt O00408) | 0.005 | 0 | 0.074 | 0.05 | -0.042 | 0.138 | 0.049 | -0.057 | 0.051 | 0.041 |
| QKI (UniProt Q96PU8) | -0.002 | 0.015 | 0.047 | -0.212 (active) | -0.017 | 0.163 | -0.021 | -0.043 | -0.056 | 0.155 |
| PIP4K2C (UniProt Q8TBX8) | -0.043 | 0.063 | -0.036 | -0.128 | 0.033 | 0.109 | -0.06 | 0.006 | 0.664 (active) | -0.032 |

| Target | log2 fold change (lapatinib) | log2 fold change (pictilisib) | log2 fold change (crizotinib) | log2 fold change [1] | log2 fold change (duvelisib) | log2 fold change (gandotinib) | log2 fold change (tozasertib) | log2 fold change (doramapimod) | log2 fold change (bafetinib) | log2 fold change [2] |
| --- | --- | --- | --- | --- | --- | --- | --- | --- | --- | --- |
| PDAP1 (UniProt Q13442) | -0.004 | 0.03 | 0.043 | -0.232 (active) | -0.043 | 0.135 | -0.026 | -0.03 | 0.006 | 0.089 |
| PCF11 (UniProt O94913) | -0.017 | -0.014 | -0.018 | 0.058 | 0.005 | -0.086 | -0.004 | -0.031 | -0.021 | -0.017 |
| PRKCD (UniProt Q05655) | -0.143 | 0.003 | -0.011 | -0.135 | 0.024 | 0.009 | 0.015 | 0.005 | -0.069 | 0.007 |
| PES1 (UniProt O00541) | 0.006 | 0.005 | -0.001 | -0.027 | 0.01 | -0.025 | 0.004 | -0.021 | -0.014 | 0.064 |
| PELO (UniProt Q9BRX2) | 0.036 | 0.001 | -0.064 | 0.369 (active) | -0.039 | -0.202 | 0.022 | 0.019 | -0.054 | -0.175 |
| PHKG2 (UniProt P15735) | -0.07 | -0.069 | 0.166 | 0 | -0.008 | 0.061 | -0.051 | 0.031 | 0.015 | -0.107 |
| PLK1 (UniProt P53350) | -0.024 | 0.013 | -0.179 | 0.168 | 0.043 | -0.088 | 0.003 | 0.03 | -0.019 | -0.055 |
| PPME1 isoform 4 (UniProt Q9Y570) | -0.014 | 0.009 | 0.005 | -0.014 | 0.002 | -0.002 | 0.048 | 0.026 | 0.052 | -0.006 |
| PUF60 (UniProt Q9UHX1) | 0 | -0.037 | 0.036 | 0.092 | -0.01 | -0.05 | -0.017 | -0.012 | 0.012 | -0.058 |
| PRRC2A (UniProt P48634) | -0.02 | -0.017 | 0.06 | 0.011 | -0.001 | 0.007 | -0.013 | -0.073 | 0.031 | -0.058 |
| PMS2 (UniProt P54278) | 0.016 | 0.021 | -0.038 | -0.036 | 0 | -0.064 | -0.014 | -0.038 | 0.021 | 0.037 |
| PIK3R2 (UniProt O00459) | -0.009 | 0.318 (active) | -0.018 | 0.009 | 0.322 (active) | 0.043 | 0.009 | 0.014 | -0.004 | -0.016 |
| PRMT7 (UniProt Q9NVM4) | -0.006 | 0 | 0.025 | -0.014 | 0.035 | -0.045 | 0.039 | -0.025 | -0.01 | -0.008 |
| PXMP4 (UniProt Q9Y6I8) | -0.071 | 0.066 | -0.29 | -0.068 | -0.112 | -0.221 | -0.034 | 0.238 | -0.148 | 0.194 |
| PTPN1 (UniProt P18031) | -0.022 | -0.022 | -0.031 | -0.042 | -0.007 | -0.055 | 0.069 | 0.059 | -0.029 | 0.062 |
